Test [1] can be described thus: A CellTox Green Cytotoxicity Assay to monitor cytotoxicity in HepG2 cells - 8 hour (AID 1224890). Note: nearly all actives have a fitted effect of over 45% in size. Note: potency is the fitted concentration of half-maximal effect. Put shortly:
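Real-time, homogeneous cytotoxicity readout: dead-cell DNA staining by CellTox Green in HepG2 monolayers, fluorescence measured at timed intervals up to 40 h of continuous compound exposure.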

Test [2] can be described thus: qHTS assay to identify small molecule antagonists of the androgen receptor (AR) signaling pathway using the MDA cell line in the presence of 0.5 nM R1881 - cell viability counter screen (AID 1259242). Note: nearly all actives have a fitted effect of over 45% in size. Note: potency is the fitted concentration of half-maximal effect. Put shortly: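 Cytotoxicity toward MDA-kb2 cells is measured by CellTiter-Fluor live-cell protease fluorescence after 16 hr compound exposure at 37C in the presence of 0.5 nM R1881 stimulator.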

Test [3] has as its target Estrogen receptor (Homo sapiens) (UniProt P03372). The experiment in a line: qHTS assay to identify small molecule antagonists of the estrogen receptor alpha (ER-alpha) signaling pathway using the BG1 cell line in the presence of 0.1 nM 17-beta-estradiol (AID 1259244). Note: nearly all actives have a fitted effect of over 50% in size. Put shortly: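 After 5 days in hormone-depleted medium (charcoal-stripped serum, no phenol red), VM7Luc4E2 cells were seeded, incubated 24 h, then co-treated with compound and 0.1 nM (final) estradiol for 22 h before luminescence detection.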

Test [4] in a line: qHTS assay to identify small molecule HDAC inhibitors (AID 1259364). Note: top concentration of the series differs between compounds; nearly all actives have a fitted effect of over 45% in size. Put shortly:
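Homogeneous cell-based luminescent assay of endogenous class I/II HDAC activity; HCT-116 cells, 2 h compound exposure, 30 min HDAC-Glo development at RT.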

Test [5] in a line: qHTS assay to identify small molecule HDAC inhibitors - cell viability counter screen (AID 1259365). Note: series mostly up to about 92 µM; nearly all actives have a fitted effect of over 50% in size. Put shortly: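 To flag cytotoxic hits, 1,500 wild-type HCT-116 cells per well, plated the day before, receive test compounds for 2hr at 37 C before CellTiter-Glo reagent and a luminescence read.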
Test [6] is described as follows: qHTS assay to identify small molecule agonists of the sonic hedgehog signaling (Shh) pathway - cell viability counter screen (AID 1259366). Note: nearly all actives have a fitted effect of over 50% in size. Note: potency is the fitted concentration of half-maximal effect. The essentials: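 Fluorescence from CellTiter-Fluor reports live cells in this counter screen. NIH/3T3-derived Gli1-Luc reporter cells receive test compounds for 24hr at 37C; reagent goes in at 23hr.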
A short description of test [7]: qHTS assay to identify small molecule antagonists of the sonic hedgehog signaling (Shh) pathway - cell viability counter screen (AID 1259367). Note: nearly all actives have a fitted effect of over 55% in size. Note: potency is the fitted concentration of half-maximal effect. Put shortly: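 NIH/3T3-derived Gli1-Luc reporter cells (2,000 per well) rested 4 hr at 37 C, then received DMSO compounds plus conditioned medium. After 23 hr of treatment, CellTiter-Fluor was added for 1 hr at 37C and fluorescence read.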

Test [8] can be described thus: qHTS assay to identify small molecule agonists of the sonic hedgehog signaling (Shh) pathway (AID 1259368; calls by dose curve;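 note: NIH/3T3-derived 3T3Gli1-Luc cells carrying a stable Gli1-driven firefly luciferase reporter; series mostly up to about 92 µM; nearly all actives have a fitted effect of over 15% in size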). The essentials: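 Steps: seed 3T3 Gli1-Luc cells, incubate 4 hr at 37 C, pin-transfer compounds in DMSO alongside a positive control, incubate 24 hr, add luciferase detection reagent, wait 30 min at room temperature, read luminescence.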
Test [9] is described as follows: qHTS assay to identify small molecule antagonists of the sonic hedgehog signaling (Shh) pathway (AID 1259369; calls by dose curve; note: nearly all actives have a fitted effect of over 45% in size; note: potency is the fitted concentration of half-maximal effect). The essentials:
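Inhibition of Shh signalling is measured as reduced Gli1-response-element firefly luciferase output in an NIH/3T3-derived stable reporter clone stimulated with conditioned medium for 24hr.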

Test [10] is described as follows: qHTS assay to identify small molecule agonists of the androgen receptor (AR) signaling pathway in the presence of an antagonist - cell viability counter screen (AID 1259379). Note: nearly all actives have a fitted effect of over 25% in size. Note: potency is the fitted concentration of half-maximal effect. The essentials: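 Fluorescence from CellTiter-Fluor, added after 15 hr and read 1 hr later, gave cell viability. Cells were MDA-kb2 exposed to compounds (15 concentrations) in the presence of 3.0uM nilutamide at 37C, 0% CO2.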

Test [11] in a line: qHTS assay to identify small molecule agonists of the estrogen receptor beta (ER-beta) signaling pathway - cell viability counter screen (AID 1259380). Note: nearly all actives have a fitted effect of over 30% in size. Note: potency is the fitted concentration of half-maximal effect. The essentials: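 Same-well viability counter screen. Cells: ER-beta-UAS-bla HEK293T, plated 6 hr before compound, in 2% charcoal-stripped FBS. Compound exposure 16 hr, 37C; viability by CellTiter-Glo luminescence after 30 min at room temperature.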

Test [12] is described as follows: qHTS assay to identify small molecule antagonists of the estrogen receptor beta (ER-beta) signaling pathway - cell viability counter screen (AID 1259382). Note: nearly all actives have a fitted effect of over 55% in size. Note: potency is the fitted concentration of half-maximal effect. Put shortly:
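Following a 6 hr plating period, HEK293T cells carrying a UAS-driven beta-lactamase reporter under ER-beta control received compounds and 1nM E2 (final). After 16 hr at 37C and 2 hr substrate loading, CellTiter-Glo luminescence indicated viability.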

The target of test [13] is Estrogen receptor (Homo sapiens) (UniProt P03372). The experiment in a line: qHTS assay to identify small molecule agonists of the estrogen receptor alpha (ER-alpha) signaling pathway in the presence of an antagonist (AID 1259383; calls by dose curve; note: nearly all actives have a fitted effect of over 15% in size; note: potency is the fitted concentration of half-maximal effect; for activation: top concentration of the series differs between compounds). Put shortly:
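Cells are hormone-deprived for 5 days (charcoal-stripped FBS, no phenol red), plated for 24hr, spiked with 10.0nM ICI-182,780, then dosed at 15 concentrations. After 22hr at 37C, ONE-Glo luminescence reports ERE-luciferase activity.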

The nature of test [14]: qHTS assay to identify small molecule agonists or antagonists of the thyroid stimulating hormone receptor (TSHR) signaling pathway - wild type cell line counter screen (AID 1259384; calls by dose curve). The essentials:
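Wild-type HEK293 cells were plated 18 h at 37 C/5% CO2, pin-dosed with compound plus Ro20-1724 medium, held 30 min at room temperature, then given cAMP-d2 and anti-cAMP-cryptate; fluorescence was read after 1 h. Fifteen concentrations, triplicate.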

The target in test [15] is Thyrotropin receptor (Homo sapiens) (UniProt P16473). The experiment in a line: qHTS assay to identify small molecule antagonists of the thyroid stimulating hormone receptor (TSHR) signaling pathway (AID 1259385; calls by dose curve; note: nearly all actives have a fitted effect of over 20% in size). Put shortly:
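TSHR-HEK293 cells were plated and held 18 h at 37C/5% CO2, then given compound plus Ro20-1724 and stimulated with TSH at 1.5 ng/mL final. After 30 min at room temperature, cAMP was detected with cAMP-d2/anti-cAMP-cryptate (1 h) by fluorescence.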

Test [16] has as its target Estrogen receptor beta (Homo sapiens) (UniProt Q92731). The experiment in a line: qHTS assay to identify small molecule agonists of the estrogen receptor beta (ER-beta) signaling pathway (AID 1259377; active = well fitted activation curve with a large enough effect in the signal ratio in the repeat runs, not every such curve was filed as active; the % refers to the signal ratio; note: potency is the fitted concentration of half-maximal effect). Put shortly: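 Screening used GripTite ER-beta-UAS-bla cells held in 2% charcoal-stripped FBS medium. After overnight (16 hr) compound incubation at 37C, beta-lactamase activity was detected with a FRET substrate by fluorescence.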

A short description of test [17]: qHTS assay to identify small molecule phospholipidosis (PLD) inducers (AID 1259344; active = well fitted curve in the direction sought with a large enough effect; an effect the other way counts as inactive or inconclusive). The essentials: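 HepG2 cells on collagen I, attached 4 h at 37 C, were co-treated with compound and LipidTOX Red dye for 24 h at 37 C, then fixed with paraformaldehyde plus Hoechst 33342 and imaged by high-content microscopy for phospholipid accumulation.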
Test [18] deals with Estrogen receptor beta (Homo sapiens) (UniProt Q92731). The experiment in a line: qHTS assay to identify small molecule antagonists of the estrogen receptor beta (ER-beta) signaling pathway (AID 1259378; active = well fitted inhibition curve with a large enough effect in the signal ratio in the repeat runs, not every such curve was filed as active; the % refers to the signal ratio). Put shortly:
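ER-beta-UAS-bla HEK293T (GripTite) cells in 2% charcoal-stripped FBS medium were preincubated 6 hr at 37C, dosed with compound, then stimulated with 1 nM E2 (final) for 16 hr; beta-lactamase reporter read by B/G FRET fluorescence after 2 hr substrate loading.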

Several values for one entry are separate records, joined by “and”; a condition that tells them apart may be missing. Equal entries are not always repeated. Inconclusive results are not listed. The source holds several records for some structures; these can differ, active in one and inactive in another. Activity calls are given as the source filed them. Unless noted, calls come from the whole dose curve; as a rule, active = well fitted curve in the direction sought with a large enough effect in the repeat runs; inconclusive = weak or mixed curves; inactive = no such curve, though single readings can be large; an effect the other way counts as inactive or inconclusive.

Estrogen receptor (Homo sapiens), sequence (P03372 whole entry, looked up): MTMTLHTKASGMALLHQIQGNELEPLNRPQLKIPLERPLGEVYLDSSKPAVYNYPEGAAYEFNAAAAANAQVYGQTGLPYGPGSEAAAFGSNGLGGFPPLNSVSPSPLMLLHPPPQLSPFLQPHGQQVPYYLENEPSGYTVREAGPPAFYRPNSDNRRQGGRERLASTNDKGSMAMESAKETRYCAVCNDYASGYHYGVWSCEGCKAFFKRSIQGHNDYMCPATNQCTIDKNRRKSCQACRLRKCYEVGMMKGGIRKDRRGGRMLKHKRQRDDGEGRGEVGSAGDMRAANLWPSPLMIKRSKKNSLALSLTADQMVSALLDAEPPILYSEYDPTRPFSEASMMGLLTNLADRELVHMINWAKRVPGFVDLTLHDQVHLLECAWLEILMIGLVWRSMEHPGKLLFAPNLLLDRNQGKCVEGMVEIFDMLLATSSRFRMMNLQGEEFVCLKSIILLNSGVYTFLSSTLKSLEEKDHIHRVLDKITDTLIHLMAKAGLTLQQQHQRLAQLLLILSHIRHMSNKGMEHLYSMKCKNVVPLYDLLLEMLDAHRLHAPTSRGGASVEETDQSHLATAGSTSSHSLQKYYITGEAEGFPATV
Estrogen receptor beta (Homo sapiens), sequence (Q92731 whole entry, looked up): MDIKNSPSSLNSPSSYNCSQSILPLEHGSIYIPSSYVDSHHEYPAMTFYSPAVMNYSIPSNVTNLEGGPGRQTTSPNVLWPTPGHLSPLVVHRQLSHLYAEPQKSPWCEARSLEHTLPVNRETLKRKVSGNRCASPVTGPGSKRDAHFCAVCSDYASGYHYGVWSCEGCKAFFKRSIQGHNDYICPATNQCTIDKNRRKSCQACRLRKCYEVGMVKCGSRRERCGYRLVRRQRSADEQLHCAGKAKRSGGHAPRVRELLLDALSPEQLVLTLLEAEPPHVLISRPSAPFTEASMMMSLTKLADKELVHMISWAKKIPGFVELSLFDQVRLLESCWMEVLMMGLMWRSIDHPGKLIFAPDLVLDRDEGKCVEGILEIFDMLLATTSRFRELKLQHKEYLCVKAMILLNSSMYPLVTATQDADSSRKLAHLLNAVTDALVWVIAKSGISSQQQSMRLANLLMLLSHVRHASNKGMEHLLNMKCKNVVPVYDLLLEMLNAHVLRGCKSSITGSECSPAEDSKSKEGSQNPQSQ
Thyrotropin receptor (Homo sapiens), sequence (P16473 whole entry, looked up): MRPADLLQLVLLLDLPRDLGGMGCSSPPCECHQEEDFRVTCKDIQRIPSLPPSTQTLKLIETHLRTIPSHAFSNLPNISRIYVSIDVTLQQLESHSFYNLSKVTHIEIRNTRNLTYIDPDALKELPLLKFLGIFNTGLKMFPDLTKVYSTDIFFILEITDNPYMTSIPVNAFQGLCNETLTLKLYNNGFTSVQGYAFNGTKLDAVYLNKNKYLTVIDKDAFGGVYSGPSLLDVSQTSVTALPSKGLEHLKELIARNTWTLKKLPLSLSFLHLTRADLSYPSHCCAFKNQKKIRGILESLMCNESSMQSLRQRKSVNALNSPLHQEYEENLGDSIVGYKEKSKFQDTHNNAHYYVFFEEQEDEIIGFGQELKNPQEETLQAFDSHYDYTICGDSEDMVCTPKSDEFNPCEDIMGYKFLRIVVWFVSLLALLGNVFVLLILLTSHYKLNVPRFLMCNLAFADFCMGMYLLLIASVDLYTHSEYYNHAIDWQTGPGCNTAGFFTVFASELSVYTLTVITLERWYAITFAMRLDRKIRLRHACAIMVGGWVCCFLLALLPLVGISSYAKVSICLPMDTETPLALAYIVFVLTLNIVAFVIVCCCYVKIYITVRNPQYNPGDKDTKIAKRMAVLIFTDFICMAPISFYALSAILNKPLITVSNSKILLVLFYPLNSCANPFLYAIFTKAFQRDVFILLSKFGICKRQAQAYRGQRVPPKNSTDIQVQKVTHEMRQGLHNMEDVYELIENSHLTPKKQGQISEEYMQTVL

For the compound `CC1(C)CC(N=C=O)CC(C)(CN=C=O)C1` (configuration not stated), the Potency result in test [1], in test [2], in [3], in test [4], in test [6] and in test [7] was “inactive” throughout. Besides, the Potency result in test [9], in [10], in test [11], in [12] and in [13] was “inactive” in each case. In addition, the compound was called inactive in [5], in [8], in [14] and in test [15].

As to `OC[C@@H](O)[C@@H](O)[C@H](O)[C@@H](O)CO`, the Potency result in test [1], in test [2], in [3], in [4], in test [6] and in test [7] was “inactive” each time. Further, the Potency entry in test [9], in test [11], in test [12] and in test [13] was “inactive” throughout. The outcome in [5], in [8], in test [14] and in test [15] was inactive.

On to `CC(C)NCC(O)COc1cccc2ccccc12` (configuration not stated), for which the Potency entry in test [1], in [2], in [4], in test [6], in test [7] and in test [16] was “inactive” in each case. In addition, in [10], the Potency entry is “inactive”. Moreover, the compound was classed as inactive in [8]. For the same compound, the Potency in test [9] is 24.3 µM (active); in [11] it was 55 µM (active) and 54.5 µM (active); in [12], 27.6 µM (active).

For the compound `CC(=O)[C@@]1(O)CC[C@H]2[C@@H]3CCC4=CC(=O)CC[C@]4(C)[C@H]3CC[C@@]21C`, the Potency entry in test [1], in test [2], in test [4], in test [6], in test [7] and in test [9] was “inactive” in each case. The Potency result in [16], in test [18], in test [10], in [11] and in test [12] was “inactive” throughout. Moreover, the result in test [17], in [5], in [8], in test [14] and in test [15] was inactive.

For the compound `O=C(c1ccc(O)cc1)c1ccc(O)cc1O`, the Potency entry in test [1] is “inactive and 54.9 µM (active)”; in test [9] it was 55 µM (active); in test [16], 13.8 µM (active) and 12.2 µM (active); in test [13], 15.5 µM (active) and 13.7 µM (active). Further, the Potency result in test [2], in test [3], in test [6], in test [7], in [11] and in test [12] was “inactive” throughout. Besides, the outcome in [5], in test [8], in [14] and in [15] was inactive.

On to `CCCCCCC(C)(C)S`, for which the Potency entry in [1], in test [2], in test [4], in [6], in test [7] and in test [9] was “inactive” throughout. Also, the Potency entry in [16], in test [18], in test [10], in test [11] and in [12] was “inactive” each time. Besides, the compound was called inactive in [5], in test [8], in test [14] and in [15].

For `Nc1c(S(=O)(=O)O)cc(Br)c2c1C(=O)c1ccccc1C2=O`, the Potency entry in test [1], in test [3], in test [4], in test [9], in test [16] and in [18] was “inactive” each time. Also, the Potency result in test [11], in [12] and in test [13] was “inactive” each time. The Potency result in [2] was “inactive and 24.3 µM (active)”; in [6], “inactive and 30.6 µM (active)”; in test [7] it was “inactive and 27.3 µM (active)”; in test [10] it was 27.3 µM (active). Moreover, the call in test [5], in test [8], in [14] and in test [15] was inactive.
